# Only a selection was taken, and hits are over-represented in it overall.
# PKM2 inh: blocks activity of human pyruvate kinase M2; P14618; purified PKM2, ATP generation, Kinase-Glo luminescence; Potency, µM (highest dose often 57.5 µM), for the others: at the top dose activity change, negative = inhibition, most hits filed as inhibitors; 0.058% of 260,000 active; AID 1634; active = well fitted inhibition curve with a large enough effect; also: nearly all actives have a fitted effect of over 60% in size
# Target sequence (P14618 whole entry, looked up): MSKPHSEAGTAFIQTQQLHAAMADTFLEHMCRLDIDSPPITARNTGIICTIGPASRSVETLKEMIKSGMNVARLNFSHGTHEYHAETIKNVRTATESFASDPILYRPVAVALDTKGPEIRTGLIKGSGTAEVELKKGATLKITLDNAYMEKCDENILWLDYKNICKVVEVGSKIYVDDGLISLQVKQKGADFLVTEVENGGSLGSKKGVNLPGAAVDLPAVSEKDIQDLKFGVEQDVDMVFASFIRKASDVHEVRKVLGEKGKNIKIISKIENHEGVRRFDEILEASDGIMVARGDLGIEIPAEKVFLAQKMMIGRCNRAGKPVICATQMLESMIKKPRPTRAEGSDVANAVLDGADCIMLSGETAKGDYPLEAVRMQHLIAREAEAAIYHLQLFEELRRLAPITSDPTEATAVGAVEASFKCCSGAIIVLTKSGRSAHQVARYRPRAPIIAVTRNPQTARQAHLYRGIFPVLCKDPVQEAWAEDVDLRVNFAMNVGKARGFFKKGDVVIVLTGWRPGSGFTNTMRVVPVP
#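 Coupled luciferase luminescence (Kinase-Glo) detects ATP generated from 0.1 mM ADP and 0.5 mM PEP in imidazole buffer pH 7.2 with KCl, MgCl2; 1 h at room temperature. Enzyme at intermediate activity; normalized to uninhibited and no-enzyme controls.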
# * marks the source's active call; other numbers are inactive results. Potency is read from the fitted curve at half-maximal effect.
SMILES,PKM2 inh
Oc1ccc(-c2nc3ccc4ccccc4c3c3c2CCC3)cc1O,48%
CC(=O)Nc1ccc(SCC(=O)N2CCN(S(=O)(=O)c3ccccc3)CC2)cc1,31%
Cc1cccc(NC(=S)N(CCN2CCOCC2)Cc2cc3cc4c(cc3[nH]c2=O)OCCO4)c1,32%
COc1ccc(C(=O)N2CCC(n3c(C)nc4cc(F)ccc43)CC2)cc1,79%
COc1ccc(/C=N/Nc2nccnc2Cl)cc1,13µM*
c1ccc(-c2noc(-c3ccncc3)n2)nc1,14µM*
O=S(=O)(c1cccs1)N1CN(C2CCCCC2)c2nc3ccccc3nc21,-1%
COc1cccc(CSc2nc3ccncc3[nH]2)c1,14µM*
Cc1n[nH]c(=O)c2c(NC(=O)CSc3nc4ccccc4c(=O)n3CCCO)oc(C)c12,50%
Cc1cccc(C)c1NC(=S)N/N=C/c1ccccc1C(=O)O,-4%
COc1cccc(/C=N/NC(=O)c2cc3c(OC)cccc3[nH]2)c1O,17%
COC(=O)[C@@]1(Cc2ccc(F)cc2)[C@H]2c3cc(C(=O)N(C)C)n(CCc4ccc(O)c(O)c4)c3C[C@H]2CN1C(=O)c1ccccc1,42%
O=C(NCc1ccc(Cl)cc1Cl)C1CCN(S(=O)(=O)c2ccc3c(c2)OCCCO3)CC1,45%
Cc1cc(N)n(-c2ccc(S(=O)(=O)c3ccc(C(C)C)cc3)cc2)n1,45%
COc1ccc(S(=O)(=O)NCc2cccnc2)cc1C,0%
Cc1cccc(N2CCN(C(=O)C3CC(=O)N(C4CCCC4)C3)CC2)c1C (stereo not given),15%
O=C(O)COc1ccccc1/C=N/NC(=O)CN1CCN(S(=O)(=O)c2ccc(Br)cc2)CC1,-11%
COc1ccc(C(=O)NNC(=O)c2ccccn2)cc1,3.5µM*
COc1ccc(-c2nn(-c3ccccc3)cc2/C=N/NS(=O)(=O)c2ccccc2)cc1,1%
CCO[C@H]1OC(C(=O)NC2CC2)=C[C@@H](c2csc3ccccc23)[C@@H]1CCCO,30%
Cc1cc(C)c(C#N)c(SCC(=O)Nc2nonc2N)n1,67%
COc1cccc(/C=N/Nc2nccnc2Cl)c1O,14µM*
Cn1c(/C=C/c2ccccc2)nc2ccccc21,13µM*
O=C1CCN(S(=O)(=O)c2ccccc2)CCN1CCOCc1cccc(F)c1,7%
CCOC(=O)N/N=C(\C)c1ccc(C)c([N+](=O)[O-])c1,52%
SMILES,PKM2 inh
CN(Cc1ccccc1)C(=O)COC(=O)c1cc(NS(=O)(=O)c2cccs2)ccc1O,59%
COc1ccccc1C(=O)Nc1ncc2c(n1)CC(c1ccco1)CC2=O (stereo not given),46%
Cc1ccc2nc(-c3ccccc3)cn2c1,14µM*
Cc1ccc(-n2nnc(-c3nccn3C)n2)cc1,16µM*
Cc1ccc(-c2nc3cnccn3c2Nc2ccc3c(c2)OCCO3)o1,49%
O=S(=O)(NNc1ccc(F)cc1F)c1cccc(Cl)c1,50%
CCCCN=C1NN=C(c2ccc(C)c(C)c2)CS1,72%
COc1cccc(-c2nc(-c3ccccn3)no2)c1,14µM*
O=C1CNC(=S)N1CCc1ccc(O)c(O)c1,45%
Cc1ccc(-c2csc(Nc3ccc(S(N)(=O)=O)cc3)n2)o1,89%
COc1cc(C2Oc3ccccc3C=C2[N+](=O)[O-])cc(OC)c1OC (stereo not given),46%
O=C(Nc1ccccc1)C1=C(O)CC(c2ccc(Cl)cc2)N2CCN=C12 (stereo not given),71%
Cc1cccc(NC(=O)COc2ccc(/C=C\c3[nH]c(=O)[nH]c(=O)c3[N+](=O)[O-])cc2)c1,46%
COc1ccc(-c2ncccc2OC(=O)C23CC4CC(CC(C4)C2)C3)cc1OC,34%
COc1ccc(/C=C/C(=O)c2ccccn2)cc1,16µM*
COc1ccc(S(=O)(=O)N2CCN(C(=O)NCc3ccc(C)cc3)CC2)cc1,63%
CC(C)(C)C(=O)/C(=C/c1ccncc1)n1cncn1,49%
Cc1ccc(-c2cc3c(nn2)-c2ccccc2C3=O)cc1,13µM*
Cn1c(=O)c2c(SCC(=O)Nc3nccs3)nc(C3CC3)nc2n(C)c1=O,37%
COc1ccc(NC(=O)CSc2nnnn2C)c([N+](=O)[O-])c1,44%
COc1cccc(Cn2nc(C(=O)O)c3ccccc3c2=O)c1,38%
O=C(c1ccc(Cl)c(S(=O)(=O)N2CCCCCC2)c1)N1CCOCC1,39%
Cc1cc2sc(C(=O)O)c(C)c2s1,35%
Cn1c(Cn2cnc3ccccc32)nc2ccccc21,59%
N#C/C(=C\c1ccc(F)c(Cl)c1)S(=O)(=O)c1ccccn1,-3%
SMILES,PKM2 inh
COc1ccc(CNC(=O)c2c(C)nc3ccccn23)cc1,43%
COC(=O)c1ccc(COc2ccc(/C=N/O)cc2OC)o1,54%
Cc1ccsc1/C=N/Nc1nc(=O)[nH]nc1C,14µM*
Cc1ccc(C(=O)O/N=C(\N)c2ccccn2)c(C)c1,7.9µM*
C=Cc1ccc2c(c1)N(C)C(=C)S2,31%
CCOc1cc(NC(=O)c2cccs2)c(OCC)cc1NC(=O)CCC(=O)NCCN1CCOCC1,33%
CCN1/C(=C/c2ccc3ccccc3[n+]2CC)C=Cc2ccccc21,14µM*
COc1ccccc1CNC(=S)Nc1ccc2nc(N3CCN(C)CC3)cc(C)c2c1,71%
COc1ccc(N2CCN(C(=O)[C@H](Cc3c[nH]c4ccccc34)NC(C)=O)CC2)cc1,67%
COc1cccc(-n2cn[nH]c2=S)c1,14µM*
O=[N+]([O-])c1ccc(OCc2cnc(Cl)s2)c([N+](=O)[O-])c1,71%
c1c2c(cc3sc(N4CCOCC4)nc13)OCCO2,14µM*
CCOC(=O)c1c(NC(=O)CSc2nc3cc(Cl)ccc3c(=O)n2Cc2ccco2)sc(C(=O)N(C)C)c1C,46%
O=C(CSc1ccc(-c2cccs2)nn1)Nc1ccccc1,44%
O=C1CCC(=O)N1c1cccc(-c2nc3ccccc3o2)c1,27%
c1cc(-c2nnc(-c3ccncc3)o2)ccn1,72%
O=C1/C(=C/Nc2ccc3c(c2)OCO3)CCc2ccccc21,25µM*
CC(=O)c1ccc(S(=O)(=O)N2CCN(C(=O)CSc3ccc(C)c(C)c3)CC2)cc1,56%
CN1C(=O)c2cccc3c(S(=O)(=O)Nc4ccccc4F)ccc1c23,79%
c1cc2c(cc1C1=NNC(=NC3CC3)SC1)OCCO2,14µM*
CCNc1nc(NC(C)C)nc(Oc2ccc(/C=N/O)cc2)n1,42%
COc1ccc(S(=O)(=O)N2CCN=C2SCc2cccnc2)cc1,56%
O=C(NCc1nnc2c(C(F)(F)F)cc(Cl)cn12)c1ccco1,64%
COCCNC(=O)C(Cc1c[nH]c2ccccc12)NC(=O)OCc1ccccc1 (stereo not given),-3%
Cc1ccc(CNC(=O)C2CC(c3cccc([N+](=O)[O-])c3)=NO2)o1 (stereo not given),58%
SMILES,PKM2 inh
COC(=O)[C@@]1(Cc2ccc(OC)cc2)[C@H]2c3cc(C(=O)N4CCCC4)n(CCc4ccc(O)c(O)c4)c3C[C@H]2CN1C(=O)c1ccccc1,54%
CCNC(=S)SCCOc1ccccc1C,16%
CCc1ccc(C2=NNC(=Nc3c(C)n(C)n(-c4ccccc4)c3=O)SC2)cc1,40%
CCc1ccc(NC(=O)CSc2nnc(C)c(=O)n2N)cc1,31%
CCN(CC)S(=O)(=O)c1cccc(NC(=O)c2ccc(Sc3nncn3C)c([N+](=O)[O-])c2)c1,88%
C=CCn1c(SCc2nc3ccccc3c(=O)[nH]2)nc2scc(C3CC3)c2c1=O,64%
CCC12CC3CC(C1)CC(C(=O)NNC(N)=O)(C3)C2,-2%
Cn1ccnc1C(O)c1cc(C(C)(C)C)c(O)c(C(C)(C)C)c1 (stereo not given),54%
CC(=O)N1[C@H](C)C=C[C@]1(Cc1ccccc1)C(=O)NCc1ccc(C)o1,52%
COC(=O)CCCCCCCC(=O)Nc1nnc(C(F)(F)F)s1,32%
N/C(=N\OC(=O)c1ccc(Cl)cc1)c1ccccn1,7.1µM*
